Experimental data from PubChem BioAssay (NCI).
This is part of a sample that, as a whole, favours compounds with a hit. Of some 79,000 tested, about 15% had one in any assay. The source made the active and inactive calls. Rule as the data show it: active = growth inhibition above about 70%; inactive = the rest.

Assay: NCI Yeast Anticancer Drug Screen. Data for the bub3 strain (AID 167)
Conditions: S. cerevisiae bub3 mutant strain, at 50.0 µM, hits give high values
Method in brief: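 Part of a panel of yeast mutants defective in DNA damage repair or cell cycle regulation. Each strain is grown with compound, and inhibition is calculated relative to solvent-treated cultures.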

Row | SMILES | growth inhibition
1 | O=CC=C(c1ccccc1)c1ccccc1 | 40.6% (inactive)
2 | FC(F)(F)c1nc2nc(Cl)c(Cl)nc2n1CCCN1CCOCC1 | 55.8% (inactive)
3 | BrCC[P+](c1ccccc1)(c1ccccc1)c1ccccc1 | 87.8% (active)
4 | N#CSc1ccc(S(N)(=O)=O)cc1 | 75.8% (active)
5 | O=[N+]([O-])c1ccc2nc3ccccc3cc2c1 | 69% (inactive)
6 | O=C(NC(Nc1ccc(F)c(Cl)c1)(C(F)(F)F)C(F)(F)F)C(C(F)(F)F)C(F)(F)F | 75% (active)
7 | O=C(/C=C\c1ccc(Cl)cc1Cl)c1cccs1 | 54.9% (inactive)
8 | O=C(NCCCCNCCCNC(=O)c1cc(-c2ccccc2)nc2ccccc12)c1cc(-c2ccccc2)nc2ccccc12 | 97.2% (active)
9 | NC(=NCc1ccccc1)N/N=C\c1ccnc2ccccc12 | 22.4% (inactive)
10 | CCCCN(CCCC)CCSc1ccc(Cl)cc1 | 94.5% (active)
11 | COc1cc(C2C3=C(COC3=O)Oc3cc4c(cc32)OCO4)ccc1O (stereo not drawn) | 29.3% (inactive)
12 | C#CCCCc1ccccc1 | 39.9% (inactive)
13 | CCc1ccc(NS(=O)(=O)c2ccccc2)c([N+](=O)[O-])c1 | 53.6% (inactive)
14 | COc1ccc(C2c3cc4c(cc3OC(C)(O)C2C)OCO4)c(OC)c1 (stereo not drawn) | 43% (inactive)
15 | COC(=O)c1ccc(CCC2=CC(=O)C(Br)=CC2=O)cc1 | 23.1% (inactive)
16 | NNC(=O)CCc1ccc2ccc3ccccc3c2c1 | 37.2% (inactive)
17 | Cn1c2ccccc2c(=O)c2cc(NC(=O)CCCCC(=O)Nc3ccc4c(c3)c(=O)c3ccccc3n4C)ccc21 | -22.2% (inactive)
18 | CC(CC(C)(C)[N+](C)(C)C)[N+](C)(C)C (stereo not drawn) | 95.7% (active)
19 | CC1CCN(CCC(=O)c2ccc(Cl)cc2)CC1 | 81.7% (active)
20 | CCCCCCCCCCCCCCC(C(=O)[O-])[n+]1ccccc1 (stereo not drawn) | 97.3% (active)

Row | SMILES | growth inhibition
21 | CNC1C(OC2C(OC3C(O)C(O)C(N=C(N)N)C(O)C3N=C(N)N)OC(C)C2(O)CO)OC(CO)C(O)C1O (stereo not drawn) | 93.5% (active)
22 | O=C(O)c1ccccc1-c1ccccc1C(=O)Nc1ccc2c(c1)Cc1ccccc1-2 | 83.2% (active)
23 | O=[N+]([O-])c1cccc2nc3ccccc3c(NCCCN3CCOCC3)c12 | 90.1% (active)
24 | C=CC(C)(O)CCC1C(=C)C(O)CC2C(C)(C)CCCC12C (stereo not drawn) | 73% (active)
25 | CN1c2ccc(Cl)cc2C(=O)NC1c1ccc([N+](=O)[O-])s1 (stereo not drawn) | 92.4% (active)
26 | [O-][n+]1c2ccc(O)cc2nc2ccc(Br)cc21 | 84% (active)
27 | O=C1c2ccccc2-c2nc3ccccc3nc21 | -14.2% (inactive)
28 | CCCCN1C(=O)N(c2ccc(OCC)cc2)C2N(CCCC)C1C(C)(C)C2(C)C (stereo not drawn) | 27.9% (inactive)
29 | CO[C@H]1C[C@](C)(O)Cc2cc3c(c(O)c21)C(=O)c1c(O)cc2c(c1C3=O)O[C@@H]1O[C@@]2(C)[C@H](O)[C@@H](N(C)C)[C@@H]1O | -10.6% (inactive)
30 | COc1cc2c(cc1[N+](=O)[O-])C(=O)C(Br)(Br)CCC2 | 90% (active)
31 | O=C1OC(CCl)CN1/N=C/c1ccc([N+](=O)[O-])o1 (stereo not drawn) | 10% (inactive)
32 | CN(C)CCOc1ccc2c(c1)C/C(=C/c1ncc([N+](=O)[O-])n1C)C2=O | 72.9% (active)
33 | CCCCCCCCCCCCCCCCCCN(C)CC(COP(=O)([O-])OCC[N+](C)(C)C)OC (stereo not drawn) | 90% (active)
34 | CC(C)c1ccccc1NC(=O)/C(Cl)=C(\Cl)C(=O)O | 8.1% (inactive)
35 | O=[N+]([O-])C(=C(Sc1ccccc1)Sc1ccccc1)C(Cl)=C(Cl)Cl | 60.2% (inactive)
36 | C(=C\c1ccccc1)/COc1ccccc1C(N1CCOCC1)n1nc2ccccc2n1 (stereo not drawn) | 98.3% (active)
37 | O=C1C(Nc2ccccc2)=C(Oc2ccccc2)C(=O)c2ccccc21 | 82.5% (active)
38 | CCN(CC)CCN1C(=O)c2cccc3cc(OC)cc(c23)C1=O | -22.1% (inactive)
39 | CN(C)Cc1cc(N=Nc2ccc(Cl)cc2)cc(CN(C)C)c1O | 91.2% (active)

Same assay, conditions: S. cerevisiae bub3 mutant strain, at 100.0 µM, hits give high values

Row | SMILES | growth inhibition
40 | O=CC=C(c1ccccc1)c1ccccc1 | 98% (active)
41 | FC(F)(F)c1nc2nc(Cl)c(Cl)nc2n1CCCN1CCOCC1 | 35% (inactive)
42 | BrCC[P+](c1ccccc1)(c1ccccc1)c1ccccc1 | 97% (active)
43 | N#CSc1ccc(S(N)(=O)=O)cc1 | 79% (active)
44 | O=[N+]([O-])c1ccc2nc3ccccc3cc2c1 | 94% (active)
45 | O=C(NC(Nc1ccc(F)c(Cl)c1)(C(F)(F)F)C(F)(F)F)C(C(F)(F)F)C(F)(F)F | 97% (active)
46 | O=C(/C=C\c1ccc(Cl)cc1Cl)c1cccs1 | 48% (inactive)
47 | O=C(NCCCCNCCCNC(=O)c1cc(-c2ccccc2)nc2ccccc12)c1cc(-c2ccccc2)nc2ccccc12 | 92% (active)
48 | NC(=NCc1ccccc1)N/N=C\c1ccnc2ccccc12 | 56% (inactive)
49 | CCCCN(CCCC)CCSc1ccc(Cl)cc1 | 92% (active)
50 | COc1cc(C2C3=C(COC3=O)Oc3cc4c(cc32)OCO4)ccc1O (stereo not drawn) | 32% (inactive)
51 | C#CCCCc1ccccc1 | 97% (active)
52 | CCc1ccc(NS(=O)(=O)c2ccccc2)c([N+](=O)[O-])c1 | 67% (inactive)
53 | COc1ccc(C2c3cc4c(cc3OC(C)(O)C2C)OCO4)c(OC)c1 (stereo not drawn) | 95% (active)
54 | COC(=O)c1ccc(CCC2=CC(=O)C(Br)=CC2=O)cc1 | 29% (inactive)
55 | NNC(=O)CCc1ccc2ccc3ccccc3c2c1 | 58% (inactive)
56 | Cn1c2ccccc2c(=O)c2cc(NC(=O)CCCCC(=O)Nc3ccc4c(c3)c(=O)c3ccccc3n4C)ccc21 | 19% (inactive)
57 | CC(CC(C)(C)[N+](C)(C)C)[N+](C)(C)C (stereo not drawn) | -1% (inactive)
58 | CC1CCN(CCC(=O)c2ccc(Cl)cc2)CC1 | 31% (inactive)
59 | CCCCCCCCCCCCCCC(C(=O)[O-])[n+]1ccccc1 (stereo not drawn) | 85% (active)

Row | SMILES | growth inhibition
60 | CNC1C(OC2C(OC3C(O)C(O)C(N=C(N)N)C(O)C3N=C(N)N)OC(C)C2(O)CO)OC(CO)C(O)C1O (stereo not drawn) | -9% (inactive)
61 | O=C(O)c1ccccc1-c1ccccc1C(=O)Nc1ccc2c(c1)Cc1ccccc1-2 | 96% (active)
62 | O=[N+]([O-])c1cccc2nc3ccccc3c(NCCCN3CCOCC3)c12 | 98% (active)
63 | C=CC(C)(O)CCC1C(=C)C(O)CC2C(C)(C)CCCC12C (stereo not drawn) | 69% (inactive)
64 | CN1c2ccc(Cl)cc2C(=O)NC1c1ccc([N+](=O)[O-])s1 (stereo not drawn) | 97% (active)
65 | [O-][n+]1c2ccc(O)cc2nc2ccc(Br)cc21 | 70% (active)
66 | O=C1c2ccccc2-c2nc3ccccc3nc21 | 66% (inactive)
67 | CCCCN1C(=O)N(c2ccc(OCC)cc2)C2N(CCCC)C1C(C)(C)C2(C)C (stereo not drawn) | 25% (inactive)
68 | CO[C@H]1C[C@](C)(O)Cc2cc3c(c(O)c21)C(=O)c1c(O)cc2c(c1C3=O)O[C@@H]1O[C@@]2(C)[C@H](O)[C@@H](N(C)C)[C@@H]1O | -20% (inactive)
69 | COc1cc2c(cc1[N+](=O)[O-])C(=O)C(Br)(Br)CCC2 | 92% (active)
70 | O=C1OC(CCl)CN1/N=C/c1ccc([N+](=O)[O-])o1 (stereo not drawn) | 16% (inactive)
71 | CN(C)CCOc1ccc2c(c1)C/C(=C/c1ncc([N+](=O)[O-])n1C)C2=O | 59% (inactive)
72 | CCCCCCCCCCCCCCCCCCN(C)CC(COP(=O)([O-])OCC[N+](C)(C)C)OC (stereo not drawn) | 98% (active)
73 | CC(C)c1ccccc1NC(=O)/C(Cl)=C(\Cl)C(=O)O | 97% (active)
74 | O=[N+]([O-])C(=C(Sc1ccccc1)Sc1ccccc1)C(Cl)=C(Cl)Cl | 50% (inactive)
75 | C(=C\c1ccccc1)/COc1ccccc1C(N1CCOCC1)n1nc2ccccc2n1 (stereo not drawn) | 97% (active)
76 | O=C1C(Nc2ccccc2)=C(Oc2ccccc2)C(=O)c2ccccc21 | 70% (active)
77 | CCN(CC)CCN1C(=O)c2cccc3cc(OC)cc(c23)C1=O | 11% (inactive)
78 | CN(C)Cc1cc(N=Nc2ccc(Cl)cc2)cc(CN(C)C)c1O | 3% (inactive)
